An excerpt weighted towards active compounds, which were near 11% of everything screened.
PNC inhibitor – blocks assembly of the perinucleolar compartment. PC3M PTB-GFP, PNC prevalence imaging, 16 h; hits give low values. 140,000 compounds, 3.1% hits. activity change (PNC), negative = inhibition, % at 10 µM;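 active = readout at or below -70, meaning at least 70% loss of cells showing the perinucleolar compartment, a nuclear body marking cancer cells; inconclusive = readout between -30 and a set limit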;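 note: plate controls were DMSO wells for no effect and camptothecin positive control wells for full effect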
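Compounds are pinned in duplicate onto adhered PC3M cells stably expressing GFP-tagged PTB and incubated 16 h at 37 C. Cells are then fixed, nuclei stained with Hoechst, and PNC-positive cells counted.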
IMPase Li cell – cell-permeable IMPase inhibitors with lithium potentiation | CHO-M1 cells, IP1 TR-FRET (IP-One), carbachol + lithium | Potency, µM (series often up to 59.4 µM), without a hit: at the top dose activity, negative = IMPase inhibition, usual class: inhibitors | 210,000 compounds, 0.35% hits | AID 1457;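 note: IP1 builds up when IMPase is blocked and the TR-FRET signal falls; potency is the fitted concentration of half-maximal effect; plate controls were basal vehicle for no effect and high inhibitor control for full effect; nearly all actives have a fitted effect of over 50% in size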
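CHO-M1, 2000 cells/well, 16–30 h culture; cpd + low Li+, 30 min 37C; lysis with d2-IP1/Eu-anti-IP1 Ab, 10 min RT; TR-FRET 665/620 ratio and 620 channel; AC50 via Hill.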
IMPase inh – membrane-permeable compound that blocks inositol monophosphatase | CHO-M1 cells, IP1 accumulation, HTRF TR-FRET ratio | inhibition (IP1 accumulation), % at 46.1 µM | 120,000 tested, under 10 active; active = well fitted curve in the direction sought with a large enough effect in the signal ratio, not every such curve was filed as active; inconclusive = small, poorly fitted or top-dose-only effect, or a change in a side signal; inactive = no such curve, though single readings can be large or run the other way; the % refers to the signal ratio;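 note: cells stimulated with carbachol in lithium chloride buffer; plate controls were DMSO basal wells for no effect and reference inhibitor wells for full effect; higher means more IMPase inhibition seen as more IP1 and lower FRET ratio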
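The IP-One HTRF competitive assay in carbachol-stimulated CHO-M1 cells quantifies cellular IP1. Compounds spanned up to 46 uM final, and activity is expressed as AC50 from concentration-response fits of the ratio and donor data.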
12-hLO inh – inhibitors of human 12-lipoxygenase (ALOX12) | AID 1452 | 150,000 compounds, 0.12% hits | purified 12-hLO, xylenol orange hydroperoxide absorbance | Potency, µM (doses to about 57.1 µM), without a hit: at the highest dose activity change, negative = inhibition, actives largely listed as inhibitors; note: potency is the fitted concentration of half-maximal effect; nearly all actives have a fitted effect of over 55% in size
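Hydroperoxide output read as Fe(III)-xylenol orange absorbance, 573-to-405 nm ratio, after 30 min reaction with 40 uM arachidonic acid. Enzyme: 150 nM purified human 12hLO, 15 min compound preincubation; 25 mM Hepes pH 7.0, room temperature.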
ALDH1A1 inh – ALDH1A1 (human) enzyme inhibition | P00352 | Purified ALDH1A1, NADH fluorescence, propionaldehyde substrate | Potency, µM (doses to about 75.3 µM), without a hit: top-dose activity, negative = inhibition, most hits filed as inhibitors | 220,000 compounds, 7.3% hits | AID 1030; active = well fitted inhibition curve with a large enough effect, not every such curve was filed as active; inconclusive = small, poorly fitted or top-dose-only effect, or another doubt; inactive = no such curve, though single readings can be large or run the other way;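 note: potency is the fitted concentration of half-maximal effect; plate controls were no enzyme wells and a reference inhibitor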
Target sequence (P00352 whole entry, looked up): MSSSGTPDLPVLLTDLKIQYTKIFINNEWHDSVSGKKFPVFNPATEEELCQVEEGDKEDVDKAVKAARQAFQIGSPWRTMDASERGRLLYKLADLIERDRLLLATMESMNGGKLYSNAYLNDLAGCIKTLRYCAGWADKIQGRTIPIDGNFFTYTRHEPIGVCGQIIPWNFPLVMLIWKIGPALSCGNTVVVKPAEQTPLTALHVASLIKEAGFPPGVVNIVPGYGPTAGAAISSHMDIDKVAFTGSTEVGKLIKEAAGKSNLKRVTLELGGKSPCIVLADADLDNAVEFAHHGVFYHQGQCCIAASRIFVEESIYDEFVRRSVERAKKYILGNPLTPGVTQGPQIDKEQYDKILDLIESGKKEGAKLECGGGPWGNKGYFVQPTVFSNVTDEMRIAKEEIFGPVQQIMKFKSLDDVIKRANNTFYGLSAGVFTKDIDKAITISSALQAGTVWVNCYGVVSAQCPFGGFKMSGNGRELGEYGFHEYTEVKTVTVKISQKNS
HPGD block – HPGD (human) dehydrogenase inhibition. P15428. purified HPGD, NADH fluorescence kinetic, PGE2 substrate. Potency, µM, for inactives: top-dose activity change, negative = inhibition, usual class: inhibitors. 150,000 compounds, 4.3% hits. AID 894; active = well fitted inhibition curve with a large enough effect, not every such curve was filed as active; inconclusive = small, poorly fitted or top-dose-only effect, or another doubt; inactive = no such curve, though single readings can be large or run the other way; note: potency is the fitted concentration of half-maximal effect
Target sequence (P15428 whole entry, looked up): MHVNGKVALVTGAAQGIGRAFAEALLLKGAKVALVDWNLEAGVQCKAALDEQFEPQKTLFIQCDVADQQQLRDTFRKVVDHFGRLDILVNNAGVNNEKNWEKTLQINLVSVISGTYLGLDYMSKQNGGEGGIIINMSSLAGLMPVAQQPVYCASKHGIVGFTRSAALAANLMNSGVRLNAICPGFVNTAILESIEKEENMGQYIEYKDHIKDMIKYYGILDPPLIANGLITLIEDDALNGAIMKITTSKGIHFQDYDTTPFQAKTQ
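20 nM HPGD preincubated 15 min at room temperature with compound in 50 mM Tris-HCl pH 8, 0.01% Tween 20. Started with 1 mM NAD+ and 30 uM prostaglandin E2; NADH fluorescence (360/450 nm) read 5 times over 30-s intervals, last minus first.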
* marks the source's active call; other numbers are inactive results; ? = inconclusive; / = not tested or not shown; [ ] = another dose, or the depositor's remark. Unless noted, calls come from the whole dose curve; as a rule, active = well fitted curve in the direction sought with a large enough effect; inconclusive = small, poorly fitted or top-dose-only effect, or another doubt; inactive = no such curve, though single readings can be large; an effect the other way counts as inactive or inconclusive. Unless noted, % is set by controls: 0 for no effect and ±100 for the full control effect.

SMILES	PNC inhibitor	IMPase Li cell	IMPase inh	12-hLO inh	ALDH1A1 inh	HPGD block
Cn1cnnc1SC1CCCCC1NS(=O)(=O)c1ccc(Cl)cc1 (centres undefined)	121	1%	2	-3%	13µM*	-3%
CCC(=O)Nc1sc(C(=O)OC)c(C)c1C(=O)OC	?	6%[38.3 µM]	-6	-2%	?	22µM*
CCC(C)Sc1nc2c(c(=O)[nH]c(=O)n2C)n1CCc1ccccc1 (centres undefined)	162	1%	3	-2%	?	-16%
Cc1cccc(CSc2nc3c(c(=O)[nH]2)CCC3)c1	/	1%	-12	/	8%	/
Cc1ccc2nc3nc4ccc[nH]c4cc3c2c1	/	/	/	/	-1%[13.5 µM]	/
C=CCn1c2ccccc2c2nnc(SCCCn3c(=O)[nH]c4ccccc43)nc21	3	13%	14	0%	-7%	14µM*
CC1(C)CC(=O)C2=C(C1)N=C1SCCC(=O)N1C2c1cccc([N+](=O)[O-])c1 (centres undefined)	/	17%	/	/	10µM*	/
O=C(OCc1nc2ccccc2s1)[C@@H]1CCCN1S(=O)(=O)c1ccccc1F	?	31%[38.3 µM]	1	-2%	7.9µM*	-16%
CC(C)=CCC/C(C)=C/CO/N=C1/[C@H]2O[C@@H]2[C@@H](O)[C@H]2[C@H]1CCn1c(=O)n(Cc3cc4c(cc3Cl)OCO4)c(=O)n12	/	/	/	/	18%[13.5 µM]	/
O=C1[C@H]2[C@H]3[C@H](O)[C@H](O)C/C(=N/OC[C@@H](O)COCc4ccco4)[C@@H]3CC[C@@H]2C(=O)N1Cc1ccccc1	/	/	/	/	-9%[13.5 µM]	/
CCCCC/C=C\C/C=C\C/C=C\CCCCCCC(=O)O[C@H](COCCCCCCCCCCCCCCCC)COP(=O)([O-])OCC[N+](C)(C)C	/	2%	/	-1%	-7%	-3%
O=C(NCCN1CCOCC1)c1c[nH]c2ccc(S(=O)(=O)N3CCOCC3)cc2c1=O	40	-1%	/	-2%	?	?
CCC(=O)Nc1ccc(-c2cc(-c3ccccc3)nc(-c3ccc(NC(=O)CC)cc3)n2)cc1	?	10µM*	?	-6%	?	?
O=C(CSc1nncs1)N1CCN(S(=O)(=O)c2ccccc2)CC1	/	4%	/	/	3%	/
O=C(Nc1ccccc1)C1=C[C@H](C2CCCCC2)C[C@H](OCc2ccc(CO)cc2)O1	/	1%	/	/	1%	/
COC(=O)C1=C(C)NC(C)=C(C(=O)OC)C1C(=O)OC(C)C(=O)c1ccccc1 (centres undefined)	/	5%	/	/	1%	/
CCOc1ccc(-n2c(SCC(=O)NCc3ccco3)nc3c(c2=O)SCC3)cc1	?	22%[38.3 µM]	1	-4%	14µM*	-20%
O=C(O)c1cc(O)c2c(c1)[C@H]([C@H]1c3cc(C(=O)O)cc(O)c3C(=O)c3c(O[C@@H]4OC(CO)C(O)C(O)C4O)cccc31)c1cccc(O[C@@H]3OC(CO)C(O)C(O)C3O)c1C2=O (some centres undefined)	/	4%	/	-3%	-10%	7.9µM*
COc1cccc(CN(c2ccc3c(c2)CCC3)S(=O)(=O)c2ccc(-n3cnnn3)c(OC)c2)c1	?	10%	/	-1%	2.5µM*	-12%
CN1C(=S)SC(C)(C)C1/[N+]([O-])=C/c1cccnc1 (centres undefined)	?	29%[38.3 µM]	1	-1%	9%	-2%
Cc1ccc(CNS(=O)(=O)c2ccc3c(c2)OCCO3)cc1	-101*	-6%	/	-2%	-1%	-3%
O=C(CSc1nnc(-c2ccccc2)n1-c1ccccc1)c1cccs1	21	7%[38.3 µM]	0	-16%	3%	-23%
Cc1cc2cc(CCNC(=O)c3ccc(S(=O)(=O)N4CCOCC4)cc3)c(=O)[nH]c2cc1C	?	16%[38.3 µM]	6	-1%	?	-27%
N/C(=N\OC(=O)Oc1ccccc1)c1cccc([N+](=O)[O-])c1	10	3%	/	-2%	?	-5%
Cc1ccc(O)c(-c2cc(C(=O)NCc3ccc4c(c3)OCO4)[nH]n2)c1	20	-2%	/	1%	?	3.2µM*
SMILES	PNC inhibitor	IMPase Li cell	IMPase inh	12-hLO inh	ALDH1A1 inh	HPGD block
CCCCCCn1cnc2c(c1=O)c1nc3ccccc3nc1n2/N=C/c1ccco1	?	7%[38.3 µM]	-2	-9%	25µM*	-23%
O=C(NCc1ccccc1)C1=C[C@@H](c2ccc(Br)cc2)C[C@@H](OCCCCO)O1	/	4%	/	/	25µM*	/
O=C(CC1(O)C(=O)N(Cc2ccc3c(c2)OCO3)c2ccccc21)c1ccccc1 (centres undefined)	-6	1%[38.3 µM]	1	-5%	8.9µM*	-8%
CCOC(=O)COc1cc(=O)n(CC)c2ccccc12	?	-3%[38.3 µM]	-7	-3%	-4%	-4%
O=[N+]([O-])c1ccc(-c2cn(-c3ccccc3F)c(=S)[nH]2)cc1	/	-10%	/	/	11%	/
COc1ccc(C(=O)Nc2ccc(C3=NNC(=O)CC3C)cc2NC(=O)c2ccc(OC)cc2)cc1 (centres undefined)	/	0%	/	/	2µM*	/
N#Cc1ccc(N2C(=O)[C@@H]3C(C(=O)c4cnccn4)=NN[C@@H]3C2=O)cc1	/	/	/	/	14µM*	/
CCOc1ccc(N2C(=O)CC(Sc3nc(C)cc(C)c3C#N)C2=O)cc1 (centres undefined)	18	2%[38.3 µM]	0	1%	14µM*	-7%
O/N=C/c1ccc(OCc2ccccc2)c(Br)c1	12	-1%	/	-1%	6%	-22%
CN(C)c1ccc(C2C=C(c3ccc(Cl)cc3OC(F)F)Nc3ncnn32)cc1 (centres undefined)	35	7%	23	-10%	20µM*	-9%
O=C(Cc1ccccc1)Nc1nc2ccccc2[nH]1	46	-12%[38.3 µM]	?	0%	18µM*	-6%
O=C(NCc1ccco1)Nc1cccs1	?	-10%[38.3 µM]	4	-16%	28µM*	-9%
COc1ccccc1NC(=O)CN1CCN(CC(=O)Nc2cc(NC(C)=O)ccc2OC)CC1	?	8%[38.3 µM]	-3	0%	?	-1%
O=C(Nc1ccc(Br)cc1)c1ccccc1CC[N+](=O)[O-]	?	41%[38.3 µM]	1[1.84 µM]	-3%	?	-27%
COC(=O)c1ccc(NC(=S)NC(=O)c2cc(-c3ccccc3)nc3ccccc23)cc1	-14	11%[38.3 µM]	7	?	11µM*	-8%
CN(C)c1nc(=NCc2ccco2)ss1	/	/	/	/	10µM*	/
O=C(COC(=O)c1ccc[n+]([O-])c1)Nc1c(Br)cc([N+](=O)[O-])cc1Br	/	-1%	/	/	6%	/
O=C(N/N=C/c1cc([N+](=O)[O-])ccc1O)C12CC3CC(CC(C3)C1)C2	/	8%	/	/	0.89µM*	/
CS(=O)(=O)N1CCN(CC(=O)NC2CCCCC2)CC1	/	-2%	/	/	7%	/
COc1cccc(-c2nc(CS(=O)(=O)CC(=O)Nc3cc(C)ccc3C)c(C)o2)c1	-119*	5%	-5	2%	2%	-13%
Cc1cccc(-n2c3nc(=O)[nH]c(=O)c-3cc3cc([N+](=O)[O-])ccc32)c1	-16	11%	/	0%	5%	-32%
O=c1c(C/C=C/c2ccccc2)c(O)ccn1Cc1cccc(Cl)c1	/	2%	/	/	-10%	/

High-throughput results: PubChem, National Center for Advancing Translational Sciences (NCATS)
